# Data from PubChem BioAssay (EPA / NIEHS).
# Values joined by “and” are separate entries in the source; they are usually repeats but may differ in a detail not shown here. Equal entries are not always repeated. Records with an inconclusive call do not appear. Some compounds were tested as several samples or in several runs, with calls that do not always agree. Active and inactive are the calls of the source. Rule for the calls, unless noted: active = hit-call score of the fitted dose curve at least 0.9, where 1 is the maximum; inactive = score below 0.9.
# Tests used:
# CD69, CD69 (gene 969) = experiment: BSK_LPS_CD69: BioMAP Diversity Plus: LPS Assay for CD69 Biomarker Activity (AID 2284303); details: primary human HUVEC with PBMC
# In short: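 CD69 surface levels were read by ELISA after 24 h chemical treatment of an LPS-stimulated HUVEC plus PBMC co-culture; positive-direction fit against DMSO vehicle.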
# [1] = IUF_NPC2b_neuronal_migration_120hr: Leibniz Research Institute for Environmental Medicine (IUF) 120-hour Neural Progenitor Cell Migration Assay for Neuron Migration (NPC2b) (AID 2284300)
# In short: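 TUBB3-positive neurons are imaged after 120 h of differentiation, and their mean distance from the sphere edge is normalised to radial glia migration. Single 0.3 mm fetal hNPC spheres on poly-D-lysine/laminin received 7 compound concentrations, ≤0.1% DMSO, refreshed at day 3.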
# [2] = IUF_NPC3_neuronal_differentiation_120hr: Leibniz Research Institute for Environmental Medicine (IUF) 120-hour Neuronal Differentiation Assay (NPC3) (AID 2284301)
# In short: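 Neuronal differentiation of primary human neural progenitors measured by high-content imaging: percent TUBB3+ of Hoechst+ nuclei within migrated area at 120 h, seven-point serial dilution plus solvent control, gain or loss relative to DMSO.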
# [3] = IUF_NPC4_neurite_length_120hr: Leibniz Research Institute for Environmental Medicine (IUF) 120-hour Neuronal Morphology Assay for Neurite Length (NPC4) (AID 2284302)
# In short: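 Neurons from differentiating human fetal neural progenitor spheres are scored for average neurite length after five days of compound exposure. Fitting uses DMSO as negative control.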
# [4] = IUF_NPC5_oligodendrocyte_differentiation_120hr: Leibniz Research Institute for Environmental Medicine (IUF) 120-hour Oligodendrocyte Differentiation Assay (NPC5) (AID 2284304; active = hit-call score of the fitted dose curve at least 0.9, where 1 is the maximum;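 note: share of O4-positive cells among Hoechst nuclei found by CNN image analysis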)
# Description: IUF_NPC2-5 is a cell-based, multiplexed assay that uses hNPC, a human primary neural progenitor cells, with measurements taken at 72 or 120 hours after chemical dosing in a 96-well plate. Human neural progenitor cells (hNPC) are generated from human fetal brain cortex at gestational week (GW) 16-19. In the neural progenitor cell migration and differentiation assay (NPC2-5), hNPCs grown as spheres are plated on an extracellular matrix and migrate and differentiate out of the sphere core. The processes radial glia migration, neuronal and oligodendrocyte migration as well as neuronal differentiation, neuronal morphology and oligodendrocyte differentiation are studied using automated phase contrast imaging and automated fluorescence imaging in combination with high content image analysis. In parallel, the cell viability is assessed using an alamar blue viability assay and the cytotoxicity using a lactate dehydrogenase dependent membrane integrity assay.IUF_NPC5_oligodendrocyte_differentiation_120hr is one of 12 assay components measured from the IUF_NPC2-5 assay. Oligodendrocyte differentiation at 120 hr is determined as the number of all O4-positive cells in percent of the number of Hoechst-positive nuclei in the total neurosphere migration area (see IUF_NPC2a_ glia_migration_120hr) after 120 hr of migration/differentiation. […]
# [5] = IUF_NPC4_neurite_area_120hr: Leibniz Research Institute for Environmental Medicine (IUF) 120-hour Neuronal Morphology Assay for Neurite Area (NPC4) (AID 2284305; active = hit-call score of the fitted dose curve at least 0.9, where 1 is the maximum)
# In short: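 Endpoint at 120 h: automated imaging of TUBB3/Hoechst-stained differentiating human neural progenitor spheres, neurite area per neuron from skeletonization. DMSO solvent control, not above 0.1%, set the baseline; medium was half-replaced on day 3.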
# [6] = IUF_NPC2-5_cytotoxicity_72hr: Cytotoxicity Assessment at 72 hours in the Leibniz Research Institute for Environmental Medicine (IUF) Neural Progenitor Cell Migration and Differentiation Assay for Cytotoxicity (NPC2-5) (AID 2284306; active = hit-call score of the fitted dose curve at least 0.9, where 1 is the maximum;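 note: LDH release into supernatant measured by resorufin fluorescence marking membrane damage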)
# In short: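 Primary human neural progenitor spheres migrate and differentiate on laminin. Compound is present from the start of differentiation, with DMSO kept at or below 0.1%. At 72 h, supernatant LDH is quantified fluorometrically, with values fitted in the positive direction.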
# [7] = IUF_NPC2-5_cytotoxicity_120hr: Cytotoxicity Assessment at 120 hours in the Leibniz Research Institute for Environmental Medicine (IUF) Neural Progenitor Cell Migration and Differentiation Assay (NPC2-5) (AID 2284307; active = hit-call score of the fitted dose curve at least 0.9, where 1 is the maximum)
# In short: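 Membrane-integrity loss measured as LDH activity in medium supernatant via resazurin-to-resorufin fluorescence after 120 h exposure. hNPC spheres from GW 16-19 fetal cortex differentiated on poly-D-lysine/laminin, 37C, medium half-refreshed day 3; seven concentrations, DMSO max 0.1%.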
# [8] = IUF_NPC2-5_cell_number_120hr: Cell Number Assessment at 120 hours in the Leibniz Research Institute for Environmental Medicine (IUF) Neural Progenitor Cell Migration and Differentiation Assay (NPC2-5) (AID 2284308);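 note: count of Hoechst-stained nuclei in migration zone around plated human neural progenitor spheres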
# In short: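 Counting of all Hoechst-stained nuclei in the migration area at 120 h, versus DMSO control. Primary hNPC spheres differentiated on poly-D-lysine/laminin in N2 medium at 37C, dosed from day 0 (7 concentrations, DMSO ≤0.1%), half-refed day 3.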
# [9] = IUF_NPC2-5_viability_120hr: Viability Assessment at 120 hours in the Leibniz Research Institute for Environmental Medicine (IUF) Neural Progenitor Cell Migration and Differentiation Assay (NPC2-5) (AID 2284312)
# In short: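 Human fetal (GW 16-19) neural progenitor spheres of 0.3 mm were plated on poly-D-lysine/laminin in N2 differentiation medium and exposed from day 0 for 120 h, with half-medium refresh at day 3. Viability was read as alamar blue resazurin-to-resorufin fluorescence against DMSO.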
smiles,measurement,setting,value
Oc1ccccc1Cc1ccccc1O,outcome,"CD69, CD69 (gene 969)",inactive
Cc1c(C(=O)c2c[nH]n(C)c2=O)ccc(S(C)(=O)=O)c1C1=NOCC1,outcome,[1],inactive
same,outcome,[2],inactive
same,outcome,[3],inactive
same,outcome,[4],inactive
same,outcome,[5],inactive
same,outcome,[6],inactive
same,outcome,[7],inactive
same,outcome,[8],inactive
same,outcome,[9],inactive
CCCC(C)C(=O)OCC (stereo not drawn),outcome,"CD69, CD69 (gene 969)",inactive
CC(C)C(=O)OCCc1ccccc1,outcome,"CD69, CD69 (gene 969)",inactive
C[N+](C)(C)CCCNS(=O)(=O)C(F)(F)C(F)(F)C(F)(F)C(F)(F)C(F)(F)C(F)(F)C(F)(F)C(F)(F)F,AC50,"CD69, CD69 (gene 969)",30 µM (active)
same,outcome,"CD69, CD69 (gene 969)",inactive
CCCCCCCCCCCC(=O)N(C)CC(=O)O,outcome,"CD69, CD69 (gene 969)",inactive
c1ccc(Nc2cccc3ccccc23)cc1,AC50,"CD69, CD69 (gene 969)",36.5 µM (active) and 20 µM (active)
CCCCNS(=O)(=O)c1ccccc1,outcome,[1],inactive
same,outcome,[2],inactive
same,outcome,[3],inactive
same,outcome,[4],inactive
same,outcome,[5],inactive
same,outcome,[6],inactive
same,outcome,[7],inactive
same,outcome,[8],inactive
same,outcome,[9],inactive
O=C(O)C(F)(F)C(F)(F)C(F)(F)C(F)(F)C(=O)O,outcome,"CD69, CD69 (gene 969)",inactive
CC(CCC(=O)O)(c1ccc(O)cc1)c1ccc(O)cc1,outcome,"CD69, CD69 (gene 969)",inactive
Nc1nc(N)nc(-c2ccccc2)n1,outcome,"CD69, CD69 (gene 969)",inactive
